Our source for the growth values is PubChem BioAssay (NCI).

SMILES strings stand for the structures. The panel holds about 83,000 compounds, 20% with a hit somewhere; the sample as a whole holds those more often.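 Interpretation: 100, growth as untreated; towards 0, rising growth inhibition; 0, no net growth; 0 to -100, cell death. Compounds scoring below 10 were considered active.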 Unmarked numbers belong to inactive results. Activity calls are given as the source filed them.

Holding throughout (experiment): NCI-60 one-dose screen, 48 h (100 = growth as untreated, 0 = no growth, -100 = all killed)
Common to all, as to conditions: 10 µM unless noted

The test system of assay [1] is NCI-H23 lung.
Assay [2] deals with NCI-H226 lung.
For assay [3], the system named is NCI-H322M lung.
The test system of assay [4] is HOP-62 NSCLC.
Assay [5] deals with NCI-H460 lung.
For assay [6], the system named is HOP-92 NSCLC.
Assay [7] relates to NCI-H522 lung.
The subject of assay [8] is A549/ATCC NSCLC.
Assay [9] concerns 786-0 renal.
Assay [10] has as its system COLO 205 colon.
The subject of assay [11] is DU-145 prostate.
The test system of assay [12] is K-562 leukemia.
Assay [13] relates to MALME-3M melanoma.
In assay [14] the test system is MDA-MB-231 breast.
Assay [15] deals with RXF 393 renal.
The subject of assay [16] is SF-268 CNS.
Assay [17] relates to SF-295 CNS.
Assay [18] relates to UACC-257 melanoma.
Assay [19] concerns M14 melanoma.

As for `COCCCNc1nc(NC(=O)c2ccc(F)cc2C)cc(-c2cccnc2)n1`, the growth in assay [1] is 107%; in assay [2], 89.1%; in assay [3], 102%; in assay [4], 99.4%; in assay [5], 102%; in assay [6], 67%. For the same compound, the growth in assay [7] was 78.6%; in assay [8], 79.8%; in assay [9] it was 98.4%; in [10] it was 111%; in assay [11] it was 110%; in [12], 104%. Further, the growth is 107% in assay [13]; 81.1% in assay [14]; 99.5% in assay [15]; 104% in assay [16]; 104% in assay [17]; 84.1% in assay [18]. The growth in assay [19] is 103%.
As to `CC(=O)N1CC(Nc2ccc(OC(F)(F)F)cc2)=CC1=O`, the growth in assay [1] is 56.8%; in [2], 67.5%; in assay [3], 43.3%; in [4], 30.2%; in [5], 20.6%; in [6], 50%. Also, the growth was 29.3% in [7]; 38.9% in [8]; 53.6% in [9]; 4.8% (active) in assay [10]; 27% in [11]; 8.54% (active) in assay [12]. The growth in [13] is 55.7%; in assay [14] it was 55%; in assay [15] it was 39.6%; in [16], 59.8%; in assay [17], 14.7%; in assay [18] it was 46.6%. The growth in assay [19] is 4.04% (active).
Take `C=C1CCC2C3(C)COC(C)(C)OC3CCC2(C)C1C/C=C1/C(=O)OCC1OC(C)=O` (configuration not stated): the growth in assay [1] is 50.4%; in [2], 50.3%; in assay [3] it was 100%; in assay [4], 112%; in [5], 95.4%; in [6] it was 123%. Moreover, the growth is -88.7% (active) in assay [7]; 61.7% in assay [8]; 48.5% in assay [9]; -0.595% (active) in assay [10]; 42.4% in assay [11]; 9.82% (active) in assay [12]. Besides, the growth was 71.9% in [13]; 86.2% in assay [14]; -53.8% (active) in assay [15]; 63.4% in [16]; 116% in assay [17]; 20.2% in assay [18]. Also, the growth in assay [19] was 19.3%.
Take `COc1ccc2nc3cc(Cl)ccc3c(NCCNCC(O)CO)c2c1` (configuration not stated): the growth is 23.6% in assay [1]; 43.1% in assay [2]; 20.6% in [3]; 31.5% in assay [4]; 0.301% (active) in [5]; 13.1% in assay [6]. In addition, the growth is 3.19% (active) in assay [7]; 14.6% in [8]; 29.3% in [9]; 0.893% (active) in assay [10]; 31.6% in assay [11]; 10.8% in assay [12]. Also, the growth was 28.7% in [13]; 20% in assay [14]; 9.56% (active) in [15]; 28.8% in assay [16]; 45.6% in assay [17]; 32.5% in assay [18]. In addition, in assay [19], the growth is 28%.
In the case of `NCc1cn2cc(Cl)sc2n1`, the growth in [1] was 107%; in assay [2] it was 101%; in assay [3], 90.3%; in assay [4], 112%; in [5], 103%; in [6], 101%. For the same compound, the growth is 95.5% in assay [7]; 92.9% in assay [8]; 106% in assay [9]; 114% in assay [10]; 114% in assay [11]; 95% in [12]. For the same compound, the growth in [13] was 103%; in assay [14] it was 112%; in assay [15], 98.9%; in assay [16] it was 111%; in assay [17], 102%; in assay [18] it was 105%. Moreover, in assay [19], the growth is 108%.
Take `COc1ccccc1-c1ccc2c(N)c(C(=O)c3ccc4c(c3)OCO4)sc2n1`: the growth in [1] was 82.1%; in [2], 96.7%; in assay [3], 94.7%; in assay [4] it was 73.3%; in [5], 60.2%; in [6] it was 67.8%. In addition, the growth in [7] was 18.6%; in [8], 46.1%; in assay [9], 86%; in [10], 89.1%; in assay [11], 90.5%; in assay [12], 14.4%. The growth is 48.2% in [13]; 51.8% in assay [14]; 75.3% in assay [15]; 84.3% in assay [16]; 63.9% in [17]; 81.4% in assay [18]. For the same compound, the growth in [19] was 46.6%.
On to `COc1ccc2nc3cc(Cl)ccc3c(N3CCN(c4nccc(Nc5ccccc5)n4)CC3)c2c1`, for which the growth in [1] was 69.8%; in [2], 95.4%; in assay [3], 88.3%; in [4], 79.2%; in assay [5], 67.4%; in [6], 67%. In addition, the growth is 7.15% (active) in assay [7]; 65.1% in assay [8]; 59.1% in assay [9]; 89.8% in [10]; 75.2% in [11]; 41.5% in [12]. In addition, the growth was 110% in assay [13]; 70.2% in assay [14]; 35% in assay [15]; 61.3% in assay [16]; 78.3% in [17]; 82.2% in assay [18]. For the same compound, the growth in assay [19] is 60.8%.
With `COc1ccc(CNc2nccnn2)cc1`, the growth in [1] is 94.6%; in assay [2] it was 92%; in assay [3], 103%; in [4] it was 98.6%; in assay [5], 106%; in [6] it was 108%. Also, the growth in assay [7] was 85.4%; in assay [8], 96.9%; in assay [9] it was 107%; in assay [10] it was 95%; in [11], 112%; in assay [12], 96.2%. The growth in assay [13] is 100%; in assay [14], 106%; in assay [15], 88.1%; in [16] it was 103%; in assay [17], 101%; in assay [18], 107%. Besides, in assay [19], the growth was 96%.
